Assay outcomes deposited in PubChem BioAssay by National Center for Advancing Translational Sciences (NCATS).
In the library only some 1.3% were active in any assay of this set; here they are far more common.
GCN5L2 inh = GCN5L2 (KAT2A) acetyltransferase inhibition; AID 504327; Q92830; Potency, µM (top dose mostly 58.9 µM), inactives show at the highest dose activity change, negative = inhibition, actives largely listed as inhibitors; actives 0.21% (n = 390,000); GCN5L2 HAT assay, ThioGlo1 CoA-SH fluorescence; further: potency means the concentration at half of the fitted maximal effect
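Compounds, pin-transferred from DMSO stocks, meet 20nM GCN5L2 for 15 min before the reaction begins with H3(1-25) peptide (75uM) and acetyl-CoA (70uM). Thiol-reactive ThioGlo1 reports CoA release over 20 min at room temperature.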
GALK inhibitor = inhibitors of human galactokinase. Potency, µM (doses to about 57.5 µM), without a hit: at the top dose activity change, negative = inhibition, usual class: inhibitors. P51570. Purified GALK, Kinase-Glo residual ATP luminescence. actives 0.007% (n = 270,000); further: potency means the concentration at half of the fitted maximal effect
Target sequence (P51570 whole entry, looked up): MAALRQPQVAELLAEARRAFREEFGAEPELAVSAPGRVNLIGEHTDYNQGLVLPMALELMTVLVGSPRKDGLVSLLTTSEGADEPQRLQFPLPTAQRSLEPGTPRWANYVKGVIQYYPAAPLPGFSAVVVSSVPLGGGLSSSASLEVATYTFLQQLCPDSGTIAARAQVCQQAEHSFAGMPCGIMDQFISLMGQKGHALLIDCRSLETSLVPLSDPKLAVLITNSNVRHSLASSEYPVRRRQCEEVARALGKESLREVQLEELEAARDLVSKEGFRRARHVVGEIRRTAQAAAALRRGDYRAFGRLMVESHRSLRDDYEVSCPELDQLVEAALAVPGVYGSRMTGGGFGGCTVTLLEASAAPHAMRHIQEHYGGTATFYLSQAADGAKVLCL
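Human GALK (5 nM) with 35 uM ATP and 100 uM galactose in 20 mM HEPES pH 8.0, 5 mM MgCl2, 60 mM NaCl, 1 mM DTT, 0.01% BSA. After 1 h at room temperature, leftover ATP was read by Kinase-Glo Plus luminescence.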
TrxR1 substrate = substrates of rat thioredoxin reductase 1 | O89049 | purified TrxR1 substrate turnover, NADPH consumption readout | Potency, µM (titrated, usually from 114 µM), for the others: at the highest dose activity change, negative = substrate turnover | actives 0.01% (n = 390,000); further: potency means the concentration at half of the fitted maximal effect; nearly all actives have a fitted effect of over 50% in size
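Rat TrxR1, dispensed at 90 nM, was prereduced with 400 uM NADPH (final) for 5 min at ~22 deg C, then incubated with compound 15 min before 400 uM selenite. A first-read NADPH fluorescence drop versus no-compound background flagged substrates.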
TrxR1 inh = blocks rat thioredoxin reductase 1; O89049; recombinant rTrxR1, NADPH fluorescence consumption, selenite substrate; Potency, µM (top dose mostly 114 µM), without a hit: top-dose activity change, negative = inhibition, usual class: inhibitors; actives 1% (n = 390,000); AID 588453; further: potency means the concentration at half of the fitted maximal effect; nearly all actives have a fitted effect of over 65% in size
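Rat TrxR1 (90 nM in the dispensed reagent) was pre-reduced with 400 uM NADPH for 5 min at room temperature, then incubated with compound for 15 min. After 400 uM selenite was added, NADPH fluorescence (Ex 340/Em 450 nm) was followed for 8 min.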
Giardia kill = kills Giardia lamblia | Giardia lamblia trophozoite viability | activity change, % at 7.66 µM, hits read low | actives 0.15% (n = 340,000) | AID 540267; in the data active means activity change below about -80%; inconclusive means between about -30% and that limit;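 further: parasites exposed to compound for two days anaerobically before the ATP read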
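Media and compound were dispensed first, then trophozoites at 100 cells/well; plates sat 48 hrs at 37 deg C without oxygen before ATP luminescence reagent was added and read after 15-30 min at room temperature.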
Pin1 inh = inhibitors of human Pin1 | Q13526 | Pin1 FP peptide displacement, HiFluor488, 10 min | Potency, µM (doses to about 115 µM), for the others: at the top dose activity, negative = inhibition, actives largely listed as inhibitors | actives 0.009% (n = 390,000); active means well fitted inhibition curve with a large enough effect in the polarisation, with a control signal flat, not every such curve was filed as active; inconclusive means small, poorly fitted or top-dose-only effect, or effect the other way, or a change in a side signal; inactive means no such curve, though single readings can be large or run the other way; the % refers to the polarisation; further: potency means the concentration at half of the fitted maximal effect
Target sequence (Q13526 whole entry, looked up): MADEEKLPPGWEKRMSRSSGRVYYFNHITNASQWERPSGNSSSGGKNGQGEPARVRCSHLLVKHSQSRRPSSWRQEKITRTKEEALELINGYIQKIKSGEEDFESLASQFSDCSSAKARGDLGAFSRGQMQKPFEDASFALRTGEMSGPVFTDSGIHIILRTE
Numbers without * were called inactive; ! = a repeat was not active; [ ] = dose if it differs, or a comment. Unless noted, the call rests on the fitted dose curve; in most records, active means well fitted curve in the direction sought with a large enough effect; inconclusive means small, poorly fitted or top-dose-only effect, or another doubt; inactive means no such curve, though single readings can be large; an effect the other way counts as inactive or inconclusive. On the % scale 0 is the no-effect control and ±100 the full control effect.

Screening Cc1ccc(NC(=O)/C=C/c2ccco2)cc1F returned GCN5L2 inh -12.5%, TrxR1 substrate -2.1%[57.1 µM], TrxR1 inh -15.7%[57.1 µM] and Pin1 inh -2.1%.
`CC(C)Nc1cccc(S(=O)(=O)N2CCCN(S(=O)(=O)c3ccc4c(c3)OCCO4)CC2)c1` gave Pin1 inh 11.6%.
CN(CC(=O)Nc1ccc(OC(F)(F)F)cc1)C(=O)c1ccccc1SCC(=O)N1CCCC1 was read as TrxR1 substrate -15.7%, TrxR1 inh -10.7%, Giardia kill -1.2 and Pin1 inh -0.7%.
O=C1/C(=C/C=C/c2ccco2)SC(=S)N1NS(=O)(=O)c1ccccc1 was read as GCN5L2 inh 20µM*, TrxR1 substrate -20.1%, TrxR1 inh 44.7µM*, Giardia kill -19.5 and Pin1 inh inconclusive.
`O=C1CC(Nc2ccc(N3CCOCC3)cc2)C(=O)N1c1ccccc1F` (stereo not given) gave GCN5L2 inh -0.5%, GALK inhibitor 0.5%, TrxR1 substrate 2.3%, TrxR1 inh 79.4µM*, Giardia kill -7.7 and Pin1 inh 4.1%.
C=CS(=O)(=O)c1sc(Cl)c(N2CCOCC2)c1[N+](=O)[O-] was read as GCN5L2 inh inconclusive, GALK inhibitor -4.6%, TrxR1 substrate 0.4%, TrxR1 inh 0.316µM*, Giardia kill 3.3 and Pin1 inh inconclusive.
C/C=C/C(=O)N1CC2(CC(c3cccc(NC(=O)CCCCC)c3)=NO2)C[C@H]1C(N)=O (stereo not given in full) was read as GCN5L2 inh 22.4% and GALK inhibitor 4.0%.
Cc1nc(SCc2ccc(O)c([N+](=O)[O-])c2)c([N+](=O)[O-])[nH]1 was read as GCN5L2 inh 14.1µM*, TrxR1 substrate -7.8%, TrxR1 inh inconclusive, Giardia kill -7.1 and Pin1 inh -7.5%.
O=[N+]([O-])c1cc(S(=O)(=O)N2CCCC2)ccc1O was read as GCN5L2 inh 1.9%, GALK inhibitor -1.2%, TrxR1 substrate -10.3%, TrxR1 inh 10.7%[57.1 µM], Giardia kill -17.7 and Pin1 inh -6.1%.
`COC(=O)c1ccc2[nH]c(C)cc(=O)c2c1` gave GCN5L2 inh -10.0%, GALK inhibitor 2.6%, TrxR1 substrate 69.8%, TrxR1 inh -7.8%, Giardia kill -21.5 and Pin1 inh inconclusive.
Cc1nc([N+](=O)[O-])cn1-c1nc2ccccn2c1[N+](=O)[O-] was read as GCN5L2 inh -25.1%, TrxR1 substrate -15.5%, TrxR1 inh inconclusive, Giardia kill -87.8* and Pin1 inh 2.0%.
Screening Cc1ccc(-c2nc(-c3ccccn3)no2)cc1 returned GCN5L2 inh -15.0%, GALK inhibitor 14.2%, TrxR1 substrate 7.1%[57.1 µM], TrxR1 inh 6.2%[57.1 µM], Giardia kill -90.3* and Pin1 inh 2.8%.
CCCN1CCC(=O)N(C(CSc2ccc(OC)cc2)c2ccccc2)CC1 (stereo not given) was read as TrxR1 substrate -5.4%, TrxR1 inh inconclusive, Giardia kill 18.2 and Pin1 inh -3.5%.
For Cc1cc(C)cc(NC(=O)NCCn2nnc3cc(S(=O)(=O)N(C)C)ccc32)c1 the results were GCN5L2 inh 21.9%, TrxR1 substrate -5.1%[57.1 µM], TrxR1 inh 4.6%[57.1 µM] and Pin1 inh -2.1%.
Screening COc1ccccc1C(C)NCC(=O)c1c(C)[nH]c2ccccc12 (stereo not given) returned TrxR1 substrate -3.1% and TrxR1 inh 20µM*.
For COc1ccc(C2c3c(oc4ccccc4c3=O)C(=O)N2CCCN2CCOCC2)cc1 (stereo not given) the results were TrxR1 substrate 3.2%, TrxR1 inh 35.5µM*, Giardia kill 7.5 and Pin1 inh -5.6%.
CN(C)c1ccc(-c2cc[nH]c(=O)c2N)cc1 was read as Pin1 inh -0.7%.
CCOc1ccc(C(=O)CCN2CCCCC2)cc1 was read as GCN5L2 inh -0.4%, GALK inhibitor 6.0%, TrxR1 substrate 12.5%, TrxR1 inh 0.708µM*, Giardia kill -3.1 and Pin1 inh 0.3%.
For O=C1CCCC2=C1C1(CCSC1)N=C(Nc1nc3ccccc3o1)N2 (stereo not given) the results were Pin1 inh 1.3%.
C1=Nc2ccccc2/C1=C/c1ccccc1 was read as TrxR1 substrate 17.4% and TrxR1 inh 31.9%.
`CCN1C(=O)C=CC1=O` gave GCN5L2 inh -2.4%, TrxR1 substrate -2.8%[57.1 µM] and TrxR1 inh 10.6µM*!.
Screening Cc1ccc([C@@H]2CC=C(C(=O)O)[C@H](c3ccc(C(C)(C)C)cc3)N2S(=O)(=O)c2ccc(C)cc2)cc1 returned GCN5L2 inh inconclusive, TrxR1 substrate -0.8%, TrxR1 inh -1.3% and Giardia kill -26.7.
Screening Cc1ccc(C)c(/C=C/C(=O)c2ccccc(=O)c2O)c1 returned GCN5L2 inh -8.7%, TrxR1 substrate -14.5%, TrxR1 inh 50.1µM*, Giardia kill 2.2 and Pin1 inh 7.3%.
Screening O=C1c2ccccc2C(=O)N1Nc1ccccc1 returned GCN5L2 inh -2.9%, GALK inhibitor -1.2%, TrxR1 substrate -7.6%, TrxR1 inh -3.0%, Giardia kill 5.6 and Pin1 inh -0.3%.
Screening O=C1C=CC(=O)N1c1ccc2c(c1)C(NC(=O)C(F)(F)F)c1ccccc1-2 (stereo not given) returned TrxR1 substrate 3.7%, TrxR1 inh 1.78µM*, Giardia kill -5.5 and Pin1 inh 31.0%.
N#Cc1nc(Nc2cc(F)cc(F)c2)c2ncn(CCCO)c2n1 was read as Pin1 inh 36.1%.
Screening CCNc1ccc(Br)cc(C(=O)/C=C/c2ccc(Cl)cc2Cl)c1=O returned GCN5L2 inh -26.1%, GALK inhibitor -4.7%, TrxR1 substrate -0.3%, TrxR1 inh 8.91µM*, Giardia kill -5.8 and Pin1 inh inconclusive.
CCOC(=O)c1cc([N+](=O)[O-])cc([N+](=O)[O-])c1Sc1ncnc2nc[nH]c12 was read as TrxR1 substrate 0.4%[57.1 µM], TrxR1 inh 0.447µM*, Giardia kill -9.5 and Pin1 inh -0.2%.
